Only some compounds are listed: those with a hit (about 7.9% of all), similar ones and a draw of the others.
LASV entry inh: blocks Lassa virus binding to or entry into cells | Potency, µM (titrated, usually from 37.9 µM), most hits filed as inhibitors | Lassa virus pseudotype entry inhibition, cell reporter | actives 1.2% (n = 300,000); calls by dose curve; tested in HEK293 cells; also: nearly all actives have a fitted effect of over 50% in size
MARV entry inh: blocks Marburg virus binding to or entry into cells | Marburg virus pseudotyped entry inhibition, cell reporter | Potency, µM (titrated, usually from 37.8 µM), most hits filed as inhibitors | AID 540276 | actives 1.8% (n = 300,000); calls by dose curve; tested in HEK293 cells
HCV inhibitor: blocks hepatitis C virus | AID 651820 | actives 3.4% (n = 340,000) | Huh7.5.1 HCVcc-Cre infection, luciferase reporter, 44 h | Potency, µM (titrated, usually from 41.8 µM), most hits filed as inhibitors; active = well fitted inhibition curve with a large enough effect; inconclusive = small, poorly fitted or top-dose-only effect, or another doubt; inactive = no such curve, though single readings can be large or run the other way
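Luciferase read-out (15 sec integration) after a 15 min room-temperature substrate step quantifies HCVcc-Cre infection. Cells, 1,000 per well, had compound added 4 h post-plating, then virus at ~0.5 moi, and were cultured 44 h.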
HCMV antiviral: inhibitors of human cytomegalovirus; HFF cells, HCMV-luciferase reporter, 72 h; hits give low values; activity change, negative = inhibition, % at 57.5 µM; actives 4.5% (n = 410,000); in the data active = activity change below about -60%; inconclusive = no clear call, values can overlap the other calls; inactive = above about -39%
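Compounds were evaluated in HFFs infected with an HCMV luciferase reporter virus (MOI 1 PFU/cell). Luciferase in lysates collected 72 h post infection served as the replication measure.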
FMDV antiviral: antivirals against foot and mouth disease virus. FMDV antiviral cell-based qHTS. Potency, µM (doses to about 57.9 µM), most hits filed as inhibitors. actives 1.2% (n = 410,000); calls by dose curve; tested in HEK293T cells; also: read-out not given here; nearly all actives have a fitted effect of over 45% in size
Of the large screens only hits and unclear results are named; the others gave an inactive call; ! = not confirmed by another sample.

COc1ccc(Nc2nc3ccccc3c(=O)s2)c(OC)c1	none
CC(C)C(NS(=O)(=O)c1ccc2c(c1)oc(=O)n2C)C(=O)NCCc1ccccc1 (configuration not stated)	none (no result: HCV inhibitor)
COCCN(C(=O)CCC(=O)Nc1cc(C)on1)C(C(=O)NC1CCCC1)c1ccccc1C (configuration not stated)	none
COc1ccc(N(CC(=O)Nc2cc(OC)c(OC)cc2C(=O)O)S(=O)(=O)c2c(C)noc2C)cc1	none (no result: LASV entry inh, MARV entry inh)
CCCCn1c2nc3ccccc3nc2c2c(=O)n(C(C)CC)cnc21 (configuration not stated)	MARV entry inh inconclusive
CC(C)C(=O)N1CCN(c2ccc(NC(=O)c3ccc(Br)o3)cc2)CC1	none
COc1cc(NS(=O)(=O)c2ccc(C)c(C)c2)c(OC)cc1Cl	MARV entry inh inconclusive, HCMV antiviral -69
CCCNC(=O)C1(C)CCN(C(=O)c2c(F)ccc(C)c2F)C1 (configuration not stated)	none (no result: LASV entry inh, MARV entry inh, HCV inhibitor)
CC(NC(=O)CCSc1nc(-c2ccco2)cc(C(F)(F)F)n1)c1ccccc1 (configuration not stated)	MARV entry inh inconclusive, HCV inhibitor inconclusive, HCMV antiviral inconclusive
COc1ccccc1C(CNC(=O)CNC(=O)c1ccc(Cl)c(Cl)c1)N1CCCC1 (configuration not stated)	MARV entry inh inconclusive, HCV inhibitor inconclusive
CC(C)CS(=O)(=O)c1oc(-c2ccc(F)cc2)nc1S(=O)(=O)c1ccccc1	LASV entry inh inconclusive, MARV entry inh inconclusive, HCMV antiviral -99.8, FMDV antiviral 25.1µM (no result: HCV inhibitor)
COc1ccc(C(c2c(NC(=O)c3ccccc3)sc(C)c2C)N2CCN(CCO)CC2)cc1 (configuration not stated)	LASV entry inh inconclusive, MARV entry inh inconclusive
CN1CCN(C(=O)CCN2C(=O)/C(=C\c3ccc(F)cc3)SC2=S)CC1	LASV entry inh inconclusive, HCV inhibitor inconclusive, FMDV antiviral inconclusive
CCc1ccc(S(=O)(=O)/N=C2\C=C(Nc3cccc(C(=O)O)c3)C(=O)c3ccccc32)cc1	LASV entry inh inconclusive, HCV inhibitor inconclusive, FMDV antiviral inconclusive
Cc1ccc(CN2CCOc3ccc(C(C)(O)COc4ccccc4)cc3C2)o1 (configuration not stated)	none (no result: LASV entry inh, MARV entry inh, HCV inhibitor, HCMV antiviral)
Cc1cccc(-n2c(C)cc(/C=N/NC(=O)c3cccc([N+](=O)[O-])c3C)c2C)c1	LASV entry inh inconclusive, MARV entry inh inconclusive, HCV inhibitor inconclusive
COc1cccc(OCc2cc(C(=O)N(C)C3CCCCC3)no2)c1	none (no result: LASV entry inh, MARV entry inh, HCV inhibitor)
CCOC(=O)Cn1c(S(=O)(=O)Cc2ccc(Cl)cc2)nc(-c2ccccc2)c1-c1ccccc1	LASV entry inh inconclusive, MARV entry inh inconclusive, HCV inhibitor 35µM, HCMV antiviral inconclusive
CC(Oc1ccc2c(-c3ccccc3)cc(=O)oc2c1)C(=O)NCC(O)c1ccccc1 (configuration not stated)	HCV inhibitor 8.9µM (no result: LASV entry inh, MARV entry inh)
CCn1cc(C(=O)N2CCN(c3cccc(Cl)c3)CC2)c(=O)c2cc(S(=O)(=O)N3CCOCC3)ccc21	MARV entry inh inconclusive (no result: HCV inhibitor)
O=C(NCCOc1ccccc1F)C1CC(=O)N(c2ccc3c(c2)OCCO3)C1 (configuration not stated)	HCV inhibitor inconclusive (no result: LASV entry inh, MARV entry inh)
COc1cccc(C2C(C(=O)Nc3ccccc3)=C(C)Nc3nnnn32)c1OC (configuration not stated)	HCMV antiviral -100 (no result: MARV entry inh, HCV inhibitor)
CC(OCCN1CCCC1)(c1ccc(F)cc1)c1ccc(F)cc1	LASV entry inh 2µM, MARV entry inh inconclusive, FMDV antiviral inconclusive
COc1ccc2c3c(n(C)c2c1)[C@@H](CO)N(C)CC31CN(C(=O)CN2CCOCC2)C1	none (no result: LASV entry inh, MARV entry inh, HCV inhibitor, FMDV antiviral)
CCCCNC(=O)C1C(c2ccc(C(F)(F)F)cc2)=Nc2ccccc2N1C(=O)c1ccc2nc(C)[nH]c2c1 (configuration not stated)	HCMV antiviral -86.4 (no result: LASV entry inh, MARV entry inh, HCV inhibitor)
CCOc1cc(C(=O)Nc2ccc(C)cc2O)ccc1OCC(=O)N1CCOCC1	HCV inhibitor inconclusive
CC1CC[C@@]2(OC1)OC1C(O)C3C4CC[C@H]5CC(O[C@@H]6O[C@@H](CO)[C@H](OC7OC(CO)C(O)C(OC8OCC(O)C(O)[C@H]8O)[C@@H]7O[C@@H]7OC(CO)[C@H](O)[C@@H](O[C@@H]8OC(CO)C(O)C(O)C8O)C7O)C(O)C6O)C(O)C[C@]5(C)C4CC[C@]3(C)C1C2C (some centres not stated)	FMDV antiviral 35µM (no result: LASV entry inh, MARV entry inh, HCV inhibitor, HCMV antiviral)
CCOC(=O)N1CCN(C(=O)c2oc3ccc(S(=O)(=O)N4CCCCC4)cc3c2C)CC1	MARV entry inh inconclusive, HCMV antiviral inconclusive, FMDV antiviral inconclusive
CCCN(CCC)S(=O)(=O)c1ccc(C(=O)N2CCC(=O)c3ccccc32)cc1	LASV entry inh inconclusive, HCMV antiviral -60
COc1cccc(-c2nc3cc(SC)ccc3cc2CN(C(=O)c2sccc2C)C2CC2)c1	none (no result: LASV entry inh, MARV entry inh, HCV inhibitor, HCMV antiviral)
COCCN1C(=O)c2[nH]nc(-c3ccccc3O)c2C1c1ccc(OCc2ccccc2)c(OC)c1 (configuration not stated)	LASV entry inh inconclusive, HCMV antiviral -103 (no result: HCV inhibitor)
Cc1ccc(C2C=CC(C#N)=CN2Cc2ccccc2)cc1 (configuration not stated)	none (no result: LASV entry inh, MARV entry inh, HCV inhibitor, HCMV antiviral)
Cc1cccc(-n2c(C)cc(/C=N/NC(=O)c3ccc(CN4CCOCC4)cc3)c2C)c1	HCV inhibitor 10µM, FMDV antiviral inconclusive
O=C(c1csnn1)N1CCC2(CC1)CCN(c1ncccn1)CC2	none (no result: LASV entry inh, MARV entry inh, HCV inhibitor, HCMV antiviral)
CN(C(=O)c1ccccc1)C1c2c(ccc3ccccc23)OCC1CO (configuration not stated)	HCMV antiviral inconclusive (no result: LASV entry inh, MARV entry inh)
COc1ccc(C(=O)NC(=S)Nc2ccccc2N2CCCCC2)cc1[N+](=O)[O-]	LASV entry inh inconclusive, MARV entry inh inconclusive, HCV inhibitor 13µM, FMDV antiviral inconclusive
CCCCOc1ncnc2c1[nH]c1ccccc12	MARV entry inh inconclusive, HCV inhibitor 4.5µM, FMDV antiviral inconclusive
O=C(NCCc1ccccc1)c1cc(S(=O)(=O)N2CCCC2)ccc1F	HCMV antiviral active (no result: LASV entry inh, MARV entry inh)
CCc1ccc(/C=C2\SC(=S)N(CCCC(=O)N3CCN(C)CC3)C2=O)cc1	HCMV antiviral -100.5 (no result: LASV entry inh, MARV entry inh, HCV inhibitor)
CC(C)C(C(=O)NCc1ccccc1)N1CCN(c2ccccc2F)CC1 (configuration not stated)	none (no result: LASV entry inh, MARV entry inh, HCV inhibitor)
CC(=O)Nc1ccc(NC(=O)c2csc([C@H]3C[C@H](O)[C@@H](CO)O3)n2)cc1	none (no result: LASV entry inh, MARV entry inh, HCV inhibitor)
CCc1ccc(CNCc2c(C(=O)O)n(Cc3ccc(C)cc3)c3cc(C)ccc23)cc1	LASV entry inh inconclusive, HCMV antiviral -93.8 (no result: MARV entry inh, HCV inhibitor)
CC(C)C(=O)N1CCN(c2nc(-c3ccccc3)c3c(c2C#N)CCCC3)CC1	LASV entry inh inconclusive, MARV entry inh inconclusive, HCV inhibitor 6.31µM, HCMV antiviral inconclusive, FMDV antiviral inconclusive
COc1ccc(NC(=O)Cn2c(=O)oc3cc(S(=O)(=O)NC4CCCC4)ccc32)cc1OC	HCMV antiviral active (no result: MARV entry inh, HCV inhibitor)
Cc1ccc2nc3sc(C(=O)N4CCCc5ccccc54)c(N)c3cc2c1	LASV entry inh inconclusive, MARV entry inh inconclusive, HCV inhibitor inconclusive, HCMV antiviral -90
CCCCSC1=C(C#N)C(c2ccccc2C)CC(=O)N1 (configuration not stated)	HCMV antiviral inconclusive, FMDV antiviral inconclusive (no result: LASV entry inh, MARV entry inh)
COc1ccc(C(=O)N2CCCC2(C#N)c2ccccc2)cc1[N+](=O)[O-] (configuration not stated)	HCV inhibitor 14.1µM, FMDV antiviral inconclusive (no result: LASV entry inh, MARV entry inh)
COc1cc2c(cc1OC)[C@@H]1O[C@](CCCCN3C(=O)c4ccccc4C3=O)(C2)OC2=C1C(=O)c1ccccc1C2=O	none (no result: LASV entry inh, HCV inhibitor, HCMV antiviral, FMDV antiviral)
O=[N+]([O-])/C=C/c1cc2ccccc2[nH]1	FMDV antiviral inconclusive (no result: LASV entry inh, MARV entry inh)
O=C(CN1C(=O)C(=O)N(Cc2ccccc2)C1=O)Nc1ccc(OC(F)F)cc1	none
O=C(CN(Cc1ccccc1)S(=O)(=O)c1ccccc1)N/N=C/c1ccc2c(c1)OCO2	LASV entry inh 7.3µM, MARV entry inh inconclusive, HCV inhibitor inconclusive (no result: FMDV antiviral)
CC(/C=N/N1CCN(Cc2ccccc2)CC1)=C\c1ccccc1	HCMV antiviral -104
O=C(CSc1nc2ccccc2c(=O)n1Cc1ccco1)NCc1ccco1	HCV inhibitor 10µM (no result: FMDV antiviral)
CN1CCN(CCCNC(=O)c2ccc3c(Cl)c4c(nc3c2)CCCC4)CC1	HCV inhibitor 10µM, HCMV antiviral inconclusive (no result: LASV entry inh, MARV entry inh)
Cc1nc(-c2ccc(Cl)cc2)sc1CCNC(=O)C(=O)Nc1ccc(F)cc1F	none (no result: MARV entry inh, HCV inhibitor)
O=C(NCC1CCCO1)c1ccc(F)c2ccccc12 (configuration not stated)	none (no result: LASV entry inh, MARV entry inh)
